Test results as given in PubChem BioAssay AID493001 (Johns Hopkins Ion Channel Center, 2010).
The whole screen tested about 1,900 compounds, of which about 430 (23%) were called active.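 The calls were made as follows: active = duplicate-averaged calcium rise in uninduced cells above buffer wells' mean plus 5 SD; inactive = the rest.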 Only a selection was taken, and actives are over-represented in it overall.

experiment: compound-evoked calcium rise in non-induced M3R cells, confirmation, artefact control for RGS4 inhibitor project, cell-based, HEK293 M3R, no carbachol, second counter-screen (AID 493001); settings: Fluo-4 calcium, at 10 µM; hits give high values

Row | Compound | calcium response (agonist-mode artifact)
1 | Cc1ccc2c(c1)=C/C(=C\c1c(O)[nH]c(=O)[nH]c1=O)C(=O)N=2 | inactive
2 | O=C1NC(=O)N(Cc2ccco2)C(=O)/C1=C\c1ccc(-c2ccc(F)cc2)o1 | 152% (active)
3 | O=C(N/N=C/c1c(O)n(Cc2ccccc2)c(=O)[nH]c1=O)c1ccccc1 | inactive
4 | CCN1C(=O)C(=Cc2c(C)n(CC(=O)NCC3CCCO3)c3ccccc23)C(=O)N(CC)C1=S (centres undefined) | 13.5% (active)
